{"source": "PubChem BioAssay AID1159580", "about": "(chemical genetic matrix, 2015)", "test": "chemical genetic growth profiling, strain panel (AID 1159580);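 also: tested at 20 µM; growth read once vehicle control cultures reached saturation at 30 °C; 1 = growth at the plate median or of vehicle wells; lower values mean less growth of the strain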", "details": "S. cerevisiae deletion strains, growth OD", "note": "Among all 5,500 compounds or so, about 2,000 (36%) were called active. Not shown: some 18% with an inconclusive outcome. This is one part of the list. Unmarked numbers belong to inactive results. Rule as the data show it: active = normalized growth mostly below about 0.91 (no sharp cut-off); inconclusive = no clear call, values can overlap the other calls; inactive = mostly above about 0.92.", "data": [{"molecule": "O=S(=O)(Nc1ccccc1Oc1ccccc1)c1ccc(-c2ccno2)s1", "values": [{"measurement": "normalized growth", "setting": "locus YAR019C, strain CDC15, active compounds read low", "value": 0.974}, {"measurement": "normalized growth", "setting": "locus YBL105C, strain PKC1, active compounds read low", "value": 0.961}, {"measurement": "normalized growth", "setting": "locus YBR135W, strain CKS1, active compounds read low", "value": 0.966}, {"measurement": "normalized growth", "setting": "locus YBR136W, strain MEC1, active compounds read low", "value": 0.968}, {"measurement": "normalized growth", "setting": "locus YBR160W, strain CDC28, active compounds read low", "value": 0.961}, {"measurement": "normalized growth", "setting": "locus YDL017W, strain CDC7, active compounds read low", "value": 0.969}, {"measurement": "normalized growth", "setting": "locus YDL028C, strain MPS1, active compounds read low", "value": 0.965}, {"measurement": "normalized growth", "setting": "locus YDL101C, strain DUN1, active compounds read low", "value": 0.968}, {"measurement": "normalized growth", "setting": "locus YDL108W, strain KIN28, active compounds read low", "value": 0.972}, {"measurement": "normalized growth", "setting": "locus YDL132W, strain cdc53, active compounds read low", "value": 0.964}, {"measurement": "normalized growth", "setting": "locus YDL214C, strain PRR2, active compounds read low", "value": 0.916}, {"measurement": "normalized growth", "setting": "locus YDR052C, strain DBF4, active compounds read low", "value": 0.978}, {"measurement": "normalized growth", "setting": "locus YDR054C, strain cdc34, active compounds read low", "value": 0.965}, {"measurement": "normalized growth", "setting": "locus YDR226W, strain ADK1, active compounds read low", "value": 0.968}, {"measurement": "normalized growth", "setting": "locus YDR477W, strain SNF1, active compounds read low", "value": 0.943}, {"measurement": "normalized growth", "setting": "locus YER123W, strain YCK3, active compounds read low", "value": 0.911}, {"measurement": "normalized growth", "setting": "locus YER133W, strain GLC7, active compounds read low", "value": 0.964}, {"measurement": "normalized growth", "setting": "locus YFL009W, strain cdc4, active compounds read low", "value": 0.96}, {"measurement": "normalized growth", "setting": "locus YFL029C, strain CAK1, active compounds read low", "value": 0.96}, {"measurement": "normalized growth", "setting": "locus YFR003C, strain YPI1, active compounds read low", "value": 0.969}, {"measurement": "normalized growth", "setting": "locus YFR019W, strain FAB1, active compounds read low", "value": 0.97}, {"measurement": "normalized growth", "setting": "locus YFR028C, strain CDC14, active compounds read low", "value": 0.963}, {"measurement": "normalized growth", "setting": "locus YGR040W, strain KSS1, active compounds read low", "value": 0.929}, {"measurement": "normalized growth", "setting": "locus YGR052W, strain FMP48, active compounds read low", "value": 0.976}, {"measurement": "normalized growth", "setting": "locus YGR092W, strain DBF2, active compounds read low", "value": 0.916}, {"measurement": "normalized growth", "setting": "locus YHR030C, strain SLT2, active compounds read low", "value": 0.961}, {"measurement": "normalized growth", "setting": "locus YHR079C, strain IRE1, active compounds read low", "value": 0.954}, {"measurement": "normalized growth", "setting": "locus YHR082C, strain KSP1, active compounds read low", "value": 0.98}, {"measurement": "normalized growth", "setting": "locus YHR205W, strain SCH9, active compounds read low", "value": 0.933}, {"measurement": "normalized growth", "setting": "locus YIL147C, strain SLN1, active compounds read low", "value": 0.969}, {"measurement": "normalized growth", "setting": "locus YJL095W, strain BCK1, active compounds read low", "value": 0.962}, {"measurement": "normalized growth", "setting": "locus YJL128C, strain PBS2, active compounds read low", "value": 0.953}, {"measurement": "normalized growth", "setting": "locus YJL157C, strain FAR1, active compounds read low", "value": 0.924}, {"measurement": "normalized growth", "setting": "locus YJR016C, strain ILV3, active compounds read low", "value": 0.964}, {"measurement": "normalized growth", "setting": "locus YJR066W, strain TOR1 (second series), active compounds read low", "value": 0.919}, {"measurement": "normalized growth", "setting": "locus YJR066W, strain TOR1, active compounds read low", "value": 1}, {"measurement": "normalized growth", "setting": "locus YKL048C, strain ELM1, active compounds read low", "value": 0.932}, {"measurement": "normalized growth", "setting": "locus YKL067W, strain YNK1, active compounds read low", "value": 0.941}, {"measurement": "normalized growth", "setting": "locus YKL101W, strain HSL1, active compounds read low", "value": 0.893}, {"measurement": "normalized growth", "setting": "locus YKL193C, strain SDS22, active compounds read low", "value": 0.962}, {"measurement": "normalized growth", "setting": "locus YKL203C, strain TOR2, active compounds read low", "value": 0.982}, {"measurement": "normalized growth", "setting": "locus YLR113W, strain HOG1, active compounds read low", "value": "0.769 (active)"}, {"measurement": "normalized growth", "setting": "locus YLR133W, strain CKI1, active compounds read low", "value": 0.914}, {"measurement": "normalized growth", "setting": "locus YLR403W, strain SFP1, active compounds read low", "value": 0.891}, {"measurement": "normalized growth", "setting": "locus YML070W, strain DAK1, active compounds read low", "value": 0.906}, {"measurement": "normalized growth", "setting": "locus YMR001C, strain CDC5, active compounds read low", "value": 0.968}, {"measurement": "normalized growth", "setting": "locus YMR205C, strain PFK2 (second series), active compounds read low", "value": 0.948}, {"measurement": "normalized growth", "setting": "locus YMR277W, strain FCP1, active compounds read low", "value": 0.965}, {"measurement": "normalized growth", "setting": "locus YNL006W, strain LST8, active compounds read low", "value": 0.973}, {"measurement": "normalized growth", "setting": "locus YNL020C, strain ARK1, active compounds read low", "value": 0.924}, {"measurement": "normalized growth", "setting": "locus YNL161W, strain CBK1, active compounds read low", "value": 0.968}, {"measurement": "normalized growth", "setting": "locus YNL183C, strain NPR1, active compounds read low", "value": 0.954}, {"measurement": "normalized growth", "setting": "locus YNL207W, strain RIO2, active compounds read low", "value": 0.966}, {"measurement": "normalized growth", "setting": "locus YNL222W, strain SSU72, active compounds read low", "value": 0.961}, {"measurement": "normalized growth", "setting": "locus YNL307C, strain MCK1 (second series), active compounds read low", "value": 0.932}, {"measurement": "normalized growth", "setting": "locus YOL078W, strain AVO1, active compounds read low", "value": 0.963}, {"measurement": "normalized growth", "setting": "locus YOL136C, strain PFK27, active compounds read low", "value": 0.908}, {"measurement": "normalized growth", "setting": "locus YOR061W, strain CKA2, active compounds read low", "value": 0.921}, {"measurement": "normalized growth", "setting": "locus YOR119C, strain RIO1, active compounds read low", "value": 0.995}, {"measurement": "normalized growth", "setting": "locus YOR231W, strain MKK1, active compounds read low", "value": 0.888}, {"measurement": "normalized growth", "setting": "locus YOR329C, strain SCD5, active compounds read low", "value": 0.968}, {"measurement": "normalized growth", "setting": "locus YPL031C, strain PHO85, active compounds read low", "value": 0.944}, {"measurement": "normalized growth", "setting": "locus YPL153C, strain RAD53, active compounds read low", "value": 0.93}, {"measurement": "normalized growth", "setting": "locus YPL204W, strain HRR25, active compounds read low", "value": 0.927}, {"measurement": "normalized growth", "setting": "locus YPL209C, strain IPL1, active compounds read low", "value": 0.965}, {"measurement": "normalized growth", "setting": "locus YPL256C, strain CLN2, active compounds read low", "value": 0.873}, {"measurement": "normalized growth", "setting": "locus YPR025C, strain CCL1, active compounds read low", "value": 0.971}, {"measurement": "normalized growth", "setting": "locus YPR106W, strain ISR1, active compounds read low", "value": 0.946}, {"measurement": "normalized growth", "setting": "locus YPR111W, strain DBF20, active compounds read low", "value": 0.929}, {"measurement": "normalized growth", "setting": "strain NNK1, active compounds read low", "value": 0.948}, {"measurement": "normalized growth", "setting": "strain TSCII, active compounds read low", "value": 0.967}]}, {"molecule": "NCCNS(=O)(=O)c1cccc2cnccc12", "values": [{"measurement": "normalized growth", "setting": "locus YAL040C, strain CLN3, active compounds read low", "value": 1.02}, {"measurement": "normalized growth", "setting": "locus YCL061C, strain MRC1 (second series), active compounds read low", "value": 1.01}, {"measurement": "normalized growth", "setting": "locus YDR363W, strain ESC2, active compounds read low", "value": 0.973}, {"measurement": "normalized growth", "setting": "locus YER002W, strain NOP16, active compounds read low", "value": 0.988}, {"measurement": "normalized growth", "setting": "locus YGR078C, strain PAC10, active compounds read low", "value": 0.968}, {"measurement": "normalized growth", "setting": "locus YGR229C, strain SMI1, active compounds read low", "value": 0.972}, {"measurement": "normalized growth", "setting": "locus YNL128W, strain TEP1, active compounds read low", "value": 0.986}, {"measurement": "normalized growth", "setting": "locus YNL153C, strain GIM3, active compounds read low", "value": 1.05}, {"measurement": "normalized growth", "setting": "locus YNL175C, strain NOP13, active compounds read low", "value": 0.958}, {"measurement": "normalized growth", "setting": "locus YNL197C, strain WHI3, active compounds read low", "value": 0.917}, {"measurement": "normalized growth", "setting": "locus YNL224C, strain SQS1, active compounds read low", "value": 0.98}, {"measurement": "normalized growth", "setting": "locus YNL322C, strain KRE1, active compounds read low", "value": 0.98}, {"measurement": "normalized growth", "setting": "locus YOR083W, strain WHI5 (second series), active compounds read low", "value": 0.923}, {"measurement": "normalized growth", "setting": "locus YPL241C, strain CIN2, active compounds read low", "value": 0.998}]}]}
